Experimental findings from PubChem BioAssay (NCATS) are described below.

Molecules are shown by their SMILES. Values joined by “and” are separate entries in the source; they are usually repeats but may differ in a detail not shown here. Equal values may be shown once. Inconclusive results are not listed. A number with no mark means an inactive call. Active and inactive are the calls of the source. Unless noted, calls follow the shape of the dose curve; as a rule, active = well fitted curve in the direction sought with a large enough effect; inconclusive = small, poorly fitted or top-dose-only effect, or another doubt; inactive = no such curve, though single readings can be large; an effect the other way counts as inactive or inconclusive.

Test [1] concerns the target Cellular tumor antigen p53 (Homo sapiens) (UniProt P04637). In words: Primary qHTS for small molecule compounds that upregulate eGFP-tagged delta133p53alpha (in N-terminal) cells. (AID 2060322). Also: nearly all actives have a fitted effect of over 75% in size. Also: potency is read from the fitted curve at half-maximal effect.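 As to activation: cells pre-induced with doxycycline then dosed without doxycycline; series mostly up to about 56 µM; 0% = DMSO vehicle and 100% = reference activator.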 The conditions noted are these: NCI-H358 eGFP-delta133p53alpha fluorescence, 24 h; activation: stronger effect = higher value. The gist of the method: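 NCI-H358 cells pre-induced 24 h with 10 ng/ml doxycycline for eGFP-delta133p53alpha, plated dox-free and exposed 24 h at 37C to titrated compounds. Fixed, Hoechst-stained; gated GFP peak intensity by laser scanning cytometry, normalized to DMSO (0%) and 57.5 uM 5-azacytidine (100%).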
(In general: In qHTS, concentration-response curves come from the screen itself.)

Test [2] addresses Aldehyde dehydrogenase, mitochondrial (Homo sapiens) (UniProt P05091). As to the kind of experiment: qHTS for Inhibitors of the Aldehyde Dehydrogenase Family (ALDH2) Confirmatory screens (AID 2061303; active = well fitted inhibition curve with a large enough effect; title and protocol of this record describe different tests; also: % is scaled to controls: 0 for no effect and ±100 for the full control effect; nearly all actives have a fitted effect of over 45% in size).
Test [3] is described as follows: qHTS for Inhibitors of the Aldehyde Dehydrogenase Family (ALDH1A2, ALDH1A3, ALDH2, ALDH3A1) (AID 2061307). Also: nearly all actives have a fitted effect of over 50% in size.
Test [4] addresses Aldehyde dehydrogenase, mitochondrial (Homo sapiens) (UniProt P05091). In words: qHTS for Inhibitors of the Aldehyde Dehydrogenase Family (ALDH2) Primary screen (AID 2061308).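 Also: plate controls were vehicle for no effect and reference inhibitor for full effect; nearly all actives have a fitted effect of over 55% in size.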
Test [5] concerns the target Retinal dehydrogenase 2 (Homo sapiens) (UniProt O94788). As to the kind of experiment: qHTS for Inhibitors of the Aldehyde Dehydrogenase Family (ALDH1A2) Confirmation screens (AID 2061314). Also: nearly all actives have a fitted effect of over 65% in size.
Test [6] has as its target Retinaldehyde dehydrogenase 3 (Homo sapiens) (UniProt P47895). In words: qHTS for Inhibitors of the Aldehyde Dehydrogenase Family (ALDH1A3) Confirmatory screens (AID 2061311). Also: nearly all actives have a fitted effect of over 60% in size.
For test [7] the target is unchanged. As to the kind of experiment: qHTS for Inhibitors of the Aldehyde Dehydrogenase Family (ALDH1A3) Validation screen (AID 2061312). Also: nearly all actives have a fitted effect of over 45% in size. Also: potency is read from the fitted curve at half-maximal effect.
The target is the same in test [8]. As to the kind of experiment: qHTS for Inhibitors of the Aldehyde Dehydrogenase Family (ALDH1A3) Primary screen (AID 2061315). Also: potency is read from the fitted curve at half-maximal effect.
Test [9] has as its target Aldehyde dehydrogenase 1A1 (Homo sapiens) (UniProt P00352). In words: qHTS for Inhibitors of the Aldehyde Dehydrogenase Family (ALDH1A1) Confirmatory screens (AID 2061316). Also: nearly all actives have a fitted effect of over 65% in size.
Test [10] is described as follows: BET inhibitor-based combinations targeting novel dependencies in MECOM-rearranged (r) AML: SET-2 cell line (AID 2202231). Also: nearly all actives have a fitted effect of over 35% in size. Also: potency is read from the fitted curve at half-maximal effect.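 As to viability: plate controls were DMSO treated cells for no effect and wells without cells for full effect.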 The conditions noted are these: SET-2 AML cells viability, CellTiter-Glo luminescence, 48 h; viability: stronger effect = lower value, concentration not given here. The gist of the method:
(§1)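 Viability of cells (500 per well) is scored by luminescent CellTiter-Glo at 48 hr post-dosing. Eleven-point titrations are normalized to DMSO and empty controls and reduced to AUC values.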
(Cellular ATP, detected with luciferase, serves as a proxy for viable cell number.)

Test [11] in a line: BET inhibitor-based combinations targeting novel dependencies in MECOM-rearranged (r) AML: OCI-AML3 cell line (AID 2202232). Also: nearly all actives have a fitted effect of over 35% in size. Also: potency is read from the fitted curve at half-maximal effect. The conditions noted are these: Potency: OCI-AML3 viability. The gist of the method: as §1
Test [12] in a line: BET inhibitor-based combinations targeting novel dependencies in MECOM-rearranged (r) AML: MV-4-11 cell line (AID 2202233). Also: nearly all actives have a fitted effect of over 45% in size. Also: potency is read from the fitted curve at half-maximal effect. The gist of the method:
(§2)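 Using pin-tool transfer, drugs were added in 11 doses to cells (500/well), incubated 48 hr, and assessed with CellTiter-Glo. Z-AUC is a mean-centring transformation applied separately to each screened line.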

A short description of test [13]: BET inhibitor-based combinations targeting novel dependencies in MECOM-rearranged (r) AML: HNT-34 cell line (AID 2202234). Also: nearly all actives have a fitted effect of over 35% in size. Also: potency is read from the fitted curve at half-maximal effect. The gist of the method: as §2
A short description of test [14]: BET inhibitor-based combinations targeting novel dependencies in MECOM-rearranged (r) AML: UCSD-AML1 cell line (AID 2202235). Also: nearly all actives have a fitted effect of over 40% in size. Also: potency is read from the fitted curve at half-maximal effect. The gist of the method:
as §2

A short description of test [15]: BET inhibitor-based combinations targeting novel dependencies in MECOM-rearranged (r) AML: AML-191 cell line (AID 2202236; also: nearly all actives have a fitted effect of over 35% in size; also: potency is read from the fitted curve at half-maximal effect). The gist of the method:
as §1

Test [16] in a line: BET inhibitor-based combinations targeting novel dependencies in MECOM-rearranged (r) AML: AML-194 cell line (AID 2202237; also: nearly all actives have a fitted effect of over 40% in size; also: potency is read from the fitted curve at half-maximal effect). The gist of the method:
as §1

Chain of Cellular tumor antigen p53 (Homo sapiens) (P04637 whole entry, looked up): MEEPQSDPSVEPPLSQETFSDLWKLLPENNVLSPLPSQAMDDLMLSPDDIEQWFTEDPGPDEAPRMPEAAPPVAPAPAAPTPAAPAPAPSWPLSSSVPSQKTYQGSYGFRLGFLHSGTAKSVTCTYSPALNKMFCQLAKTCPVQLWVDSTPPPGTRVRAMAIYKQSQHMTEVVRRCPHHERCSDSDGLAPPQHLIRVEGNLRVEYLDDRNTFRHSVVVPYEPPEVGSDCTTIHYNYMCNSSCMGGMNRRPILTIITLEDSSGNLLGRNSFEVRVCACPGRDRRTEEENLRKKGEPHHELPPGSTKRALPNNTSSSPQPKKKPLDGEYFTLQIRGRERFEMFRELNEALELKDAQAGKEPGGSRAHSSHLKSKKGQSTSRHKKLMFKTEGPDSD

`C=C(C)C(=O)O[C@H]1[C@H]2C(=C)C(=O)O[C@@H]2/C=C(\CO)CC/C=C(/C=O)[C@@H]1O`: the activation in test [1] was -6.11%. The Potency entry in [2], in [3], in test [4] and in [5] was “inactive” in each case.

In the case of `CC(C)C[C@H](NC(=O)[C@@H](NC(=O)c1cccc(-c2ccccc2)n1)[C@@H](C)O)B(O)O`, the Potency in test [1] is 385 nM (active) and 16.9 µM (active); in test [7], 10000 nM (active); in test [10], 72.3 nM (active); in test [11], 40.7 nM (active); in test [12] it was 51.2 nM (active); in test [13], 64.5 nM (active). The Potency in test [14] is 72.3 nM (active); in test [15], 81.1 nM (active); in [16], 91 nM (active). Further, the Potency entry in [2], in test [3], in test [6], in [5], in [8] and in [9] was “inactive” throughout.

Usually viability stands for a read-out of living cells in per cent, often relative to untreated cells. `CC(=O)OCC(=O)[C@@]1(O)[C@H](C)C[C@H]2[C@@H]3C=C(C)C4=Cc5c(cnn5-c5ccccc5)C[C@]4(C)[C@@H]3[C@@H](O)C[C@@]21C`: the activation in test [1] was 2.08%. Besides, the Potency result in test [2], in [3], in [4], in test [5], in test [8] and in [9] was “inactive” throughout. Besides, the Potency entry in test [11], in test [13] and in test [14] was “inactive” in each case. Moreover, the viability in [10] was 96.5%.

As for `C[C@@H]1CN(Cc2ncccn2)C[C@H]1c1nc2c(cnn2C2CCOCC2)c(=O)[nH]1`, the activation in test [1] was 0.955%. Also, the Potency result in [2], in [3], in [6], in test [7], in test [5] and in test [8] was “inactive” each time.

Turning to `CC1CCC23COC(=O)C2=CC(O)CC3C1(C)CCC1=CC(O)OC1=O` (stereo not given), the activation in [1] is -3.82%. In addition, the Potency result in test [2], in test [3], in [4], in test [5] and in test [8] was “inactive” in each case.

For `Cc1cc2ncc(C(=O)NCC(C)(C)NCC(=O)N3CCC[C@H]3C#N)cn2n1`, the activation in test [1] was -6.33%. The Potency result in [2], in test [3], in test [6] and in test [5] was “inactive” in each case.

As to `CNC(=O)c1cc(Oc2ccc(NC(=O)c3cccc(C(F)(F)F)c3)cc2)ccn1`, in [1], the activation was 8.04%. In addition, the Potency entry in test [2], in test [4], in test [5], in test [8] and in test [9] was “inactive” in each case. In [3], the Potency was 6340 nM (active).

Turning to `O=C(OCC1=C[C@@H](O)[C@@H]2C=CO[C@@H](O[C@@H]3O[C@H](CO)[C@@H](O)[C@H](O)[C@H]3O)[C@H]12)c1ccc(O)cc1`, the activation in [1] was 3.57%. The Potency result in [2], in test [3], in test [4], in test [5] and in test [8] was “inactive” in each case.

Consider `COc1cc(C(O)C2COC(c3ccc(OC4OC(CO)C(O)C(O)C4O)c(OC)c3)C2CO)ccc1O` (stereo not given), for which the activation in test [1] was -10.7%. Moreover, the Potency result in test [2], in [3], in test [4] and in [9] was “inactive” throughout.

Regarding `COc1cc(/C=C/c2cc(O)cc(O[C@@H]3O[C@H](CO)[C@@H](O)[C@H](O)[C@H]3O)c2)ccc1O`, the activation in [1] is 7.63%. For the same compound, the Potency result in test [2], in test [3], in test [4], in test [5] and in [9] was “inactive” in each case. Further, the Potency in [8] was 6310 nM (active).

For the compound `C=C1CC23CC1CCC2C12OC(=O)C(C)(CCC1O)C2C3C(=O)O` (stereo not given), the activation in test [1] is 21.4%. In addition, the Potency entry in test [2], in test [3], in test [4] and in test [5] was “inactive” each time.

Take `CC1(C)[C@H](C(=O)O)N2C(=O)C[C@H]2S1(=O)=O`: the activation in [1] was -10% and -6.44% and -12.3%. The Potency entry in [2], in [3], in test [4], in test [5], in [8] and in [9] was “inactive” each time.

In the case of `COc1cc(/C=C/C(=O)OC[C@H]2O[C@@H](OC3OC=C(C(=O)O)C4C(O)CC(C)(O)C34)[C@H](O)[C@@H](O)[C@@H]2O)cc(OC)c1O` (stereo not given in full), the activation in test [1] was -12.2%. In addition, the Potency entry in test [2], in test [3], in [4] and in [5] was “inactive” each time.

Consider `C=C1CC[C@H]2[C@@](C)(CCC(OC3OC(CO)C(O)C(O)C3O)[C@@]2(C)CO)C1C(=O)CC1=CCOC1=O` (stereo not given in full), for which, in test [1], the activation was -1.53%. In addition, the Potency result in [2], in test [3], in test [4] and in test [5] was “inactive” in each case.

For the compound `CN(C)c1cccc(-c2c3c(=O)n(-c4ccccc4Cl)[nH]c3cc(=O)n2C)c1`, the activation in test [1] was 5.36% and -13.4%. The Potency entry in test [2], in [3], in [4], in test [5], in test [11] and in [12] was “inactive” in each case. The Potency entry in test [13], in test [14], in [15] and in test [16] was “inactive” in each case. Also, in [10], the viability was 110%.

For `OC[C@@]1(O)CO[C@@H](OC[C@H]2O[C@@H](Oc3ccccc3)[C@H](O)[C@@H](O)[C@@H]2O)[C@@H]1O`, the activation in test [1] is -3.82%. In addition, the Potency entry in test [2], in test [3], in [4], in test [5] and in [9] was “inactive” throughout.

As for `CC1(C)CC(=O)c2c(C(F)(F)F)nn(-c3ccc(C(N)=O)c(NC4CCC(OC(=O)CN)CC4)c3)c2C1` (stereo not given), in test [1], the activation is 38.8% and -1.67%. Besides, the Potency result in test [2], in [3], in [4], in [8] and in test [9] was “inactive” in each case. The Potency in [10] is 263 nM (active); in test [11] it was 209 nM (active); in test [12], 59 nM (active); in test [13], 209 nM (active); in [14], 186 nM (active).
